Results reported in PubChem BioAssay AID2314 (National Center for Advancing Translational Sciences (NCATS), 2010).
Several values for one entry are separate records, joined by “and”; a condition that tells them apart may be missing. Equal values may be shown once. Among all 300,000 compounds or so, about 37,000 (12%) were called active. This is one part of a sample in which actives are shown more often than they occur. Unmarked numbers belong to inactive results. No stated cut-off is given here; in the data, active means max response mostly above about 13% (no sharp cut-off); inactive means mostly below about 14%.

Test: Cycloheximide Counterscreen for Small Molecule Inhibitors of Shiga Toxin; further: read at 38.3 µM for the half of the compounds with a filed dose; 0% is about no effect
Conditions: cell reporter, cycloheximide protein synthesis inhibition counterscreen; active compounds read high

| SMILES | max response |
| --- | --- |
| CCN1N=C(c2ccccc2)CCC1=O | -2.27% |
| Cc1c(C(=O)N2CC(C)OC(C)C2)sc2nc(-c3ccccc3)cn12 (configuration not stated) | 26.8% (active) |
| Cc1cc(C)c(SCCc2ccncc2)c(C)c1 | 1.01% |
| CC(C)(CNC(=O)c1ccc(Cl)c(S(=O)(=O)N2CCc3ccccc3C2)c1)N1CCOCC1 | -3.28% |
| CCc1cc2c(=O)c(-c3ccc(F)cc3)c(C(F)(F)F)oc2cc1OCC(=O)O | -0.895% |
| O=C1N/C(=C/c2cccs2)C(=O)N1Cc1ccc(F)cc1 | -5.73% |
| Cc1oc2cc(Br)c(O)c(Br)c2c1C(=O)c1ccccc1 | 13.7% |
| COc1ccc(OC)c(Nc2nc(-c3ccc(O)c(O)c3)cs2)c1 | 0.815% |
| COc1ccc(COCCN2CCN(S(=O)(=O)c3ccccc3)CCC2=O)cc1 | -3.54% |
| CCc1cc2c(=O)n(-c3ccccc3)c(SCC(=O)O)nc2s1 | -0.568% |
| CC1CCCN(CCOCCOc2ccccc2-c2ccccc2)C1 (configuration not stated) | -1.97% |
| O=C1CCNCCN1[C@H](CO)Cc1ccccc1 | -1.44% |
| COc1ccc(CCNC(=O)CCC(=O)NC2CCCCC2)cc1OC | -1.91% |
| CC1CCN(C(=S)NC(=O)c2ccccc2Br)CC1 | 3.84% |
| Cc1nc(Nc2ccc3c(c2)OCCO3)c2nnn(Cc3ccccc3Cl)c2n1 | 83.5% (active) |
| CC1CC(C)CN(C(=O)C2CC(=O)N(c3ccc(F)cc3)C2)C1 (configuration not stated) | -5.15% |
| Cc1c(CC(=O)NCCCCCC(=O)O)c(=O)oc2cc3occ(-c4ccccc4)c3cc12 | -1.63% |
| CC(C)CNC(=O)COC(=O)/C=C/c1ccco1 | -2.86% |
| CC(C)OCCCNc1ncnc2c1[nH]c1ccc(F)cc12 | 39% (active) |
| Cc1cccn2c(=O)c(C=O)c(Nc3ccc(S(N)(=O)=O)cc3)nc12 | -2.14% |
| CCOc1cc(NC(=S)NCCCOC)c(OCC)cc1NC(=O)c1ccco1 | 2.79% |
| O=S(=O)(c1ccc(Br)c2ccccc12)N1CCOCC1 | -2.9% |
| O=C(NC(c1ccccc1)c1ccccc1)N1CCN(CCO)CC1 | -1.21% |
| CC(C)Cn1c(=O)c2ccccc2n2c(CCC(=O)NCc3ccccn3)nnc12 | 15.7% |
| C/C(=N\NC(=O)Cc1ccc(Cl)cc1)c1ccccn1 | -1.28% |

| SMILES | max response |
| --- | --- |
| COC(=O)c1ccc(NC(=O)C23CC4CC(C2)CC(n2cnc(Cl)n2)(C4)C3)cc1 | 3.9% |
| O=C1CCCCN1CCCC(=O)N1CCCC(Nc2ccc(F)cc2)C1 (configuration not stated) | 2.17% |
| CCC(Sc1nncn1C)C(=O)Nc1nnc(-c2ccc(Cl)cc2)s1 (configuration not stated) | 11.6% |
| CCCCNC(=O)CSc1nc2ccc(NC(=O)CSc3nnc(N)s3)cc2s1 | 2.41% |
| CCOC(=O)C1(Cc2ccc(Cl)cc2)CCN(C(=O)C2=NNC(=O)CC2)CC1 | 10.1% (active) |
| COc1ccc2c3c1O[C@H]1C[C@@H](O)C=C[C@@]31CCN(C)C2 | -0.885% and -4.86% |
| COc1ccc([N+](=O)[O-])cc1NC(=O)c1ccc(N(Cc2ccccc2C)S(C)(=O)=O)cc1 | -0.93% |
| NC(=O)c1ccccc1NC(=O)c1ccccc1F | 14.9% |
| COc1cc(C(=O)NCc2ccncc2)cc(Br)c1OCc1ccccc1 | -7.17% |
| CCCCN1Cc2c(nc3cc(-c4ccccc4)[nH]n3c2=O)C1=O | 7.79% |
| CCC(=O)Nc1cccc(NC(=O)CSc2nnnn2C2CCCC2)c1 | 3.23% |
| COc1ccc(C)cc1NC(=O)NCc1ccccn1 | -3.22% |
| O=C(CSc1ncccn1)N1CCCC1 | -5.34% |
| Cc1ccc(Nc2cc(C)nc3c(C)ccc([N+](=O)[O-])c23)cc1 | 0.487% |
| COc1ccc(OCc2cc(C(=O)N3CCCC3)no2)c2ccccc12 | 65.1% (active) |
| O=C(O)CC/C(=N\NC(=O)c1ccc(F)cc1)c1ccc(Br)cc1 | 35% (active) |
| C/C(=C\C(=O)c1cccnc1)Nc1ccc(C)c(C)c1 | 29% (active) |
| COc1ccc(/C=N/NC(=O)Nc2ccc3nsnc3c2)c(OC)c1 | -1.93% |
| Cc1ccc(NS(=O)(=O)c2ccc(-c3ccc(=O)[nH]n3)o2)c(C)c1 | -1.58% |
| Cc1ccc(NNC(=O)C2CCC2)cc1C | -2.16% |
| Cc1ccc(-n2nc3cc(Cl)c(NC(=O)c4ccco4)cc3n2)cc1 | 45% (active) |
| Cn1cc(CCC(=O)N2CCCC(C(=O)c3ccc(C(C)(C)C)cc3)C2)cn1 (configuration not stated) | 7.09% |
| CCOc1ccc(CNC(=O)CCC(=O)N2CCSc3ccccc32)cc1 | 3.9% |
| COc1ccc(C2=NN(C(=O)c3ccccc3C(=O)O)C(c3ccccc3O)C2)cc1 (configuration not stated) | 40.6% (active) |
| CCn1c(CSCc2c(Cl)cccc2Cl)n[nH]c1=S | 7.21% |

| SMILES | max response |
| --- | --- |
| COc1ccc(-c2cn3cccnc3n2)cc1 | 23.9% (active) |
| COc1cccc(C2SCC(=O)N2c2cccc(C)c2)c1OC (configuration not stated) | -0.463% |
| COC(=O)c1ccc(Oc2nc(NC(C)C)nc(SC)n2)cc1 | 9.19% (active) |
| O=C(C[n+]1ccccc1)N/N=C/c1ccc(O)cc1 | -3.62% |
| C=CCOC(=O)C(=C)C | -1.88% |
| CCCN1CCC(=O)N(C(CSc2ccc(C)cc2)Cc2ccccc2)CC1 (configuration not stated) | 7.93% |
| Cc1cccc(CSc2ccc(-c3cccs3)nn2)c1 | 35% (active) |
| Cn1c(CNC(=O)C(C)(C)C)nc2ccccc21 | -0.534% |
| Cc1ccc(N2C(=O)SC(N(CC(=O)O)c3ccc(C)cc3)C2=O)cc1 (configuration not stated) | 5.36% |
| Cc1cccc(OCC(O)Cn2c(N3CCCCC3)nc3c2c(=O)[nH]c(=O)n3C)c1 (configuration not stated) | 14.8% |
| O=C(/C=C/c1ccc(Cl)cc1Cl)c1cccnc1 | 2.63% |
| COc1ccc(Br)cc1CN(C)CC(=O)Nc1cc(Cl)cc(Cl)c1 | -1.13% |
| O=C(NCc1ccccc1)C1=C[C@H](C2CC2)C[C@H](OCc2ccc(CO)cc2)O1 | -2.61% |
| O=S(=O)(c1ccc(Cl)cc1)N1CCCN(c2ccc(C(F)(F)F)cn2)CC1 | -1.58% |
| COc1ccc(C(=O)NC2CC2)cc1OC1CCN(Cc2ccc(SC)cc2)CC1 | 10.6% |
| CC(=O)c1cnc(-c2ccccc2)s1 | 35.2% (active) |
| O=C(CN1C2=NCCN2c2ccccc21)c1cccs1 | 4.8% |
| Cc1nnc(SCc2ccc(C(=O)c3ccc(Cl)cc3)o2)n1-c1ccccc1 | 6.81% |
| Cc1ccc(O)c(NC(=O)c2cc(-c3ccco3)on2)c1 | 17.2% (active) |
| CCCOc1ccc(NC(=O)C2OC3OC(C)(C)OC3C3OC(C)(C)OC23)cc1 (configuration not stated) | 10.8% |
| Cc1cnc(C(=O)OCC(=O)N2CCc3ccccc32)cn1 | 9.5% |
| COc1cccc(OCCOc2cccc(/C=N/n3cnnc3)c2)c1 | 42.6% (active) |
| CC(/C=C/c1ccccc1)=N\NC(=O)C1CC1(C)c1ccccc1 (configuration not stated) | -2.65% |
| O=C(Nc1ccc(C2CC2(Cl)Cl)cc1)c1cccc([N+](=O)[O-])c1 (configuration not stated) | 40.2% (active) |
| O=C(NNC(=O)c1ccco1)Nc1ccccc1 | 12.6% |

| SMILES | max response |
| --- | --- |
| Cc1ccc(CN2CCN(c3ncccn3)CC2)c(C)c1 | 1.42% |
| O=C1CSC2=NCN(c3ccccc3)CN12 | 1.46% |
| CCn1c(SC)nc(O)c(C(c2ccc(OC)c(O)c2)c2c(O)nc(SC)n(CC)c2=O)c1=O | 18.8% |
| CCCNC(=O)CCc1c(C)nc2c(c(C)nn2-c2ccc(C)cc2)c1C | -2.97% |
| COc1ccc(CNC(=O)C2CCN(S(=O)(=O)c3ccc(SC)cc3)CC2)cc1 | 10.4% |
| Cc1cccc([C@@H]2[C@@H]3C(=O)N(C)C(=O)[C@@H]3[C@@H]3C(=O)Nc4ccccc4C(=O)N23)c1 | 1.14% |
| Cc1ccc(F)c(NC(=O)CCOc2ccccc2C)c1 | 6.62% |
| Cc1ccc(C)c(N2CCN(C(=O)CCCCCn3c(=S)[nH]c4ccc(N5CCOCC5)cc4c3=O)CC2)c1 | 9.94% |
| CC/C(O)=C1\C(=O)CC(C)(C)CC1=NCCc1nc2ccccc2[nH]1 | 6.92% |
| Cc1cc(-c2ccccc2)nc(N2CCC(C(=O)NC34CC5CC(CC(C5)C3)C4)CC2)n1 | 27.8% (active) |
| O=c1[nH]nc(CSCc2ccccc2Cl)[nH]1 | -2.59% |
| COc1ccc(NC(=O)c2ccc(C#CC(C)(C)O)cc2)cc1 | 29.4% (active) |
| CC1(C)NC(=O)N(CC(=O)Nc2cc(C(F)(F)F)cc(C(F)(F)F)c2)C1=O | -1.59% |
| CC(=O)N(CCCN(C)C)c1nc2ccc(C)cc2s1 | 7.76% |
| COc1ccccc1-n1c(O)c(C=NC2CC2)c(=O)[nH]c1=O | -4.22% |
| O=C(NCC(=O)N(c1ccccc1)C(C(=O)NCC1CCCO1)c1ccccc1)c1cccs1 (configuration not stated) | -2% |
| Cc1ccsc1C(=O)N[C@@H](C)c1nnc2ccccn12 | -2.38% |
| CCCn1nc(NS(=O)(=O)c2ccc(F)cc2)c2cc3ccccc3nc21 | -11.4% |
| CC1(C)SC2c3ccccc3C(=O)N2[C@@H]1C(=O)NCc1ccco1 (some centres not stated) | -2.7% |
| COc1cccc(COc2ccc(N(C)S(=O)(=O)c3ccccc3)cc2)c1 | -0.489% |
| COc1cccc(NC(=O)Nc2nnc(N3CCCCC3C)s2)c1 (configuration not stated) | 43.6% (active) |
| Cc1ccc(C(=O)N/C(=C/c2cccs2)C(=O)N2CCCCC2)cc1 | 13.7% |
